MEKK3 PB1 HTS: MEKK3-MEK5 PB1 interaction, increase or decrease; Q99759; bead-based flow cytometry, Alexa488-MEK5 binding to MEKK3; actives lie on both sides; 0 = blocked by unlabeled MEK5, 100 = vehicle; binding response (% of control), % at 10 µM; hit rate 1.4% among 290,000;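 active = binding response more than 3 SD above or below the average of its plate-row segment, actives on both sides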;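 note: Alexa488 bead fluorescence after subtracting the streptavidin-only scavenger bead signal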
MEKK2 WT-MEK5: raises or lowers MEK5 binding to wildtype human MEKK2 PB1 domain; Q9Y2U5; bead flow cytometry, Alexa488-MEK5 binding to MEKK2 WT; actives lie on both sides; AID 1531; hit rate 1.1% among 290,000; binding response (% of control), % at 10 µM; in the data active = binding response below about 67% or above about 130%
VLA-4 inh: inhibition in a human VLA-4 binding assay; P13612; VLA-4 expressing cells, ligand binding flow cytometry; inhibition, % (about 7 µM as worked out from the volumes in the protocol); hit rate 0.2% among 330,000; AID 2557; in the data active = inhibition above about 50%
MEKK2mut PB1 HTS: signal of MEK5 binding to mutant human MEKK2 PB1 domain. bead flow cytometry, Alexa488-MEK5 binding to MEKK2 mutant. AID 1530. hit rate 0.35% among 290,000. percent response, % at 10 µM; in the data active = percent response above about 24%, passing the limit was not always enough
MEKK2wt confirm: raises or lowers MEK5 binding to wildtype human MEKK2, retest; shares compounds with MEKK3 PB1 HTS; bead flow cytometry, Alexa488-MEK5 binding to MEKK2 WT; actives lie on both sides; binding response (% of control), % at 10 µM; hit rate 2.4% among 5,900; in the data active = binding response below about 16% or above about 210%; inactive = in between
MEKK2mut confirm: signal of MEK5 binding to mutant human MEKK2, retest; AID 1893; bead flow cytometry, Alexa488-MEK5 binding to MEKK2 mutant; hit rate 2% among 5,900; shares compounds with MEKK3 PB1 HTS; percent response, % at 10 µM; in the data active = percent response mostly above about 71%, no sharp cut-off; inactive = mostly below about 38%;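 note: higher means compound restores mutant binding toward wildtype level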
MEKK3 confirm: MEKK3-MEK5 PB1 inhibition, single concentration confirmation; shares compounds with MEKK3 PB1 HTS; bead flow cytometry, Alexa488-MEK5 binding to MEKK3; stronger effect = lower value; binding response (% of control), % at 10 µM; hit rate 1.8% among 5,900; AID 1894;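 active = binding response below 72% of control, or above a set upper limit, though filed actives all read lower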;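 note: 100% = DMSO only wells and 0% = binding blocked by excess unlabeled MEK5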
* = called active by the depositor; · = not tested or not shown; [ ] = remark or other dose. In the library only some 2.2% were active in any assay of this set; here they are far more common.

SMILES | MEKK3 PB1 HTS | MEKK2 WT-MEK5 | VLA-4 inh | MEKK2mut PB1 HTS | MEKK2wt confirm | MEKK2mut confirm | MEKK3 confirm
COc1ccc(C(=O)C2CCN(C(=O)c3ccc(OC)cc3)CC2)cc1 | 102.0 | 103.0 | -12.0 | 2.0 | · | · | ·
CCc1ccc(-c2nc(CN3CCC(C(=O)NCc4ccc(F)cc4)CC3)c(C)o2)cc1 | 104.0 | 145.0* | 9.0 | 13.0 | 117.0 | 3.0 | 104.0
CCCCC(CC)C1OCC(C[N+]2(C)CCOCC2)O1 (centres undefined) | 105.0 | 104.0 | -3.6 | 0.0 | · | · | ·
Cc1cccc(C(C)(C)C)c1OCCn1ccnc1 | -1.0*[inhibitor] | -1.0*[inhibitor] | 2.4 | -21.0 | 92.0 | -5.0 | 98.0
Cc1ccc2c(c1)N(C(=O)CCC(=O)NC1CCCCCC1)CC(C)O2 (centres undefined) | 100.0 | 100.0 | 2.6 | -3.0 | · | · | ·
O=C(c1ccc([N+](=O)[O-])cc1)N(C1=NCCCCS1)c1ccccc1 | 79.0*[inhibitor] | 76.0 | 7.7 | -6.0 | 159.0 | 44.0 | 104.0
CCCCCCCCCC[n+]1cccc2c3ccccc3ccc21 | 119.0 | 213.0* | · | 10.0 | 150.0 | 22.0 | 102.0
CC1CCC(NC(=O)CCC(=O)N2CC(C)Oc3ccccc32)CC1 (centres undefined) | 101.0 | 103.0 | 1.8 | 1.0 | · | · | ·
CCCCCCCC[n+]1cccc2c3ccccc3ccc21 | 96.0 | 94.0 | 10.2 | -10.0 | · | · | ·
CN1CCN(C2=Cc3ccccc3Sc3cc(F)ccc32)CC1 | 97.0 | 136.0* | 47.9 | 11.0 | 149.0 | 37.0 | 113.0
CCn1cc(CN2CCC(C(=O)Nc3cccc(-c4cccc(F)c4)c3)CC2)cn1 | 103.0 | 128.0 | 18.9 | 11.0 | · | · | ·
COc1cc(/C=N/NC(=O)COc2cc(C)cc(C)c2)ccc1OS(=O)(=O)c1ccc(C)cc1 | 135.0* | 98.0 | 7.7 | 0.0 | 98.0 | 1.0 | 101.0
O=C(Nc1ccsc1C(=O)O)c1cccc(Oc2ccccc2)c1 | 99.0 | 104.0 | -1.5 | 4.0 | · | · | ·
CN(C)CCCN(C(=O)c1ccc(S(=O)(=O)N(C)Cc2ccccc2)cc1)c1nc2c(F)cccc2s1 | 110.0 | 196.0* | -0.9 | 40.0* | 176.0 | 34.0 | 108.0
CC1CCCC(NC(=O)c2cccs2)C1C (centres undefined) | · | · | 0.4 | · | · | · | ·
O=C(CSc1ccc(-c2nc3ccccc3[nH]2)cn1)Nc1ccc(S(=O)(=O)NC2CC2)cc1 | 165.0* | 112.0 | 6.0 | 1.0 | 102.0 | 0.0 | 98.0
CC(=O)OC1CC(c2cc(C(C)(C)C)c(O)c(C(C)(C)C)c2)=NO1 (centres undefined) | 98.0 | 97.0 | 9.1 | -4.0 | · | · | ·
O=C(NCCCN1CCOCC1)c1cc(Cl)ccc1[N+](=O)[O-] | 206.0* | 114.0 | -4.1 | 2.0 | 99.0 | 2.0 | 100.0
CCNc1ccc(C(=O)OCC(=O)NC(=O)NCC(C)C)cc1[N+](=O)[O-] | 99.0 | 98.0 | 7.5 | 5.0 | · | · | ·
CCn1c(SCC(=O)N/N=C/C=C/c2ccco2)nnc1-c1ccccc1 | 128.0* | 106.0 | -1.6 | 0.0 | 103.0 | 4.0 | 100.0
OCCN1CCN(CCCN2c3ccccc3Sc3ccc(C(F)(F)F)cc32)CC1 | 114.0 | 175.0* | -2.1 | 19.0 | 132.0 | 17.0 | 108.0
COCc1nc2c([nH]1)c(=O)n(C)c(=O)n2CC(C)C | · | · | -1.5 | · | · | · | ·
CCOC(=O)C1(CCOc2ccccc2)CCN(Cc2cc(OC)c3c(c2)OCO3)CC1 | 104.0 | 145.0* | 18.1 | 41.0 | 126.0 | 17.0 | 108.0
O=C(N/C(=C/c1ccc([N+](=O)[O-])cc1)C(=O)N1CCOCC1)c1ccco1 | 97.0 | 99.0 | -6.3 | 2.0 | · | · | ·
OC(CNCC1CCCO1)Cn1c2ccccc2c2ccccc21 (centres undefined) | 101.0 | 112.0 | 16.5 | 7.0 | · | · | ·
SMILES | MEKK3 PB1 HTS | MEKK2 WT-MEK5 | VLA-4 inh | MEKK2mut PB1 HTS | MEKK2wt confirm | MEKK2mut confirm | MEKK3 confirm
CS/C(N)=N/N=C/c1cc(Br)cc(Br)c1O | 129.0* | 128.0 | -1.2 | 26.0 | 100.0 | 2.0 | 100.0
Cc1ccc(S(=O)(=O)NCCc2cccs2)cc1 | 128.0* | 121.0 | -0.1 | 21.0 | 108.0 | 1.0 | 106.0
COc1cc(C(=S)N2CCCCC2)ccc1OCC(=O)N1CCCC1 | 124.0* | 118.0 | -11.7 | 5.0 | 99.0 | -2.0 | 104.0
Cc1cccc(NC(=O)CN2CCN(CC(=O)Nc3cccc(C)c3)CC2)c1 | 82.0*[inhibitor] | 91.0 | 9.4 | -10.0 | 109.0 | 1.0 | 105.0
CCOc1ccc(N=C(/C(C(=O)C(=O)N2CCOCC2)=C(/O)c2ccccc2)c2ccccc2)cc1 | 49.0*[inhibitor] | 78.0 | 2.2 | -37.0 | 91.0 | -9.0 | 98.0
CCOC(=O)CNC(=O)CSc1nnc(Cn2cnc3ccccc32)n1C | 126.0* | 118.0 | 2.1 | 6.0 | 103.0 | 2.0 | 102.0
O=C(CSc1ccc(-c2nc3ccccc3[nH]2)cn1)Nc1ccc2c(c1)OCCO2 | 102.0 | 104.0 | -9.5 | 0.0 | · | · | ·
O=C(Nc1c2c(nn1-c1ccc(Cl)cc1)CS(=O)(=O)C2)c1ccccc1 | 105.0 | 104.0 | -5.5 | 3.0 | · | · | ·
COc1ccccc1C#Cc1ccc2c(=O)c3ccccc3n(C)c2c1 | 91.0 | 66.0*[inhibitor] | 14.1 | -9.0 | 86.0 | -9.0 | 94.0
O=C(O)C1C2C=CC(O2)C1C(=O)NCCC1=CCCCC1 (centres undefined) | 1.0*[inhibitor] | 1.0*[inhibitor] | -1.9 | -18.0 | 107.0 | -1.0 | 103.0
CCOc1ccc(CCNC(=O)CCS(=O)(=O)c2ccc(Cl)cc2)cc1OCC | 106.0 | 113.0 | 0.7 | 13.0 | · | · | ·
CCOC(=O)N1CCN(C(=O)CCc2ccc(S(=O)(=O)NC(C)(C)C)cc2)CC1 | 102.0 | 102.0 | 0.0 | -1.0 | · | · | ·
COc1ccc(C2CC(=O)Oc3c(C(CCN4CCCC(C)C4)c4ccc(N(C)C)cc4)c(OC)cc(OC)c32)cc1 (centres undefined) | 105.0 | 152.0* | 4.1 | 17.0 | 140.0 | 22.0 | 103.0
C=CCNC(=S)NNC(=O)Cn1c(-c2ccccc2)cc(=O)n2ncnc12 | 93.0 | 98.0 | 17.7 | -18.0 | · | · | ·
O=C(NC12CC3CC(CC(C3)C1)C2)C1CC(=O)N(c2ccc(Br)cc2)C1 (centres undefined) | 104.0 | 101.0 | -3.9 | 9.0 | · | · | ·
O=c1[nH]nc(CNc2ccc(OC(F)(F)F)cc2)c2ccccc12 | 39.0*[inhibitor] | 50.0 | 5.6 | -17.0 | 100.0 | -4.0 | 104.0
c1ccc(CCNc2ccnc3cc4ccccc4cc23)cc1 | 104.0 | 210.0* | · | 97.0* | 202.0 | 58.0 | 103.0
COc1cccc(CNCC(O)(c2ccc(Cl)cc2)c2ccc(Cl)cc2)c1 | 111.0 | 158.0* | 11.2 | 7.0 | 118.0 | 5.0 | 98.0
